Experimental data from PubChem BioAssay AID893 (National Center for Advancing Translational Sciences (NCATS), 2007).
“And” between values parts separate entries of the source, which are not always exact repeats. Equal entries are not always repeated. The whole screen tested about 75,000 compounds, of which about 5,700 (7.6%) were called active. About 7% were inconclusive and are not listed. The sample holds actives, similar compounds and a random draw of the others, so the mix is not that of the screen. Unmarked numbers belong to inactive results. The call rests on the fitted dose curve; in most records, active means well fitted inhibition curve with a large enough effect; inconclusive means small, poorly fitted or top-dose-only effect; inactive means no such curve, though single readings can be large or run the other way.
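Further: the protocol describes HADH2 (HSD17B10) and not the HSD17B4 of the title; nearly all actives have a fitted effect of over 70% in size.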
On the % scale 0 is the no-effect control and ±100 the full control effect; potency means the concentration at half of the fitted maximal effect.

The molecules below were run against 3-hydroxyacyl-CoA dehydrogenase type-2 (Homo sapiens) (UniProt Q99714) (assay: qHTS Assay for Inhibitors of HSD17B4, hydroxysteroid (17-beta) dehydrogenase 4). Conditions: recombinant HSD17B10, NADH fluorescence kinetic; series mostly up to 57.1 µM; activity change, negative = inhibition: at the top concentration.
Outline: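 20 nM HADH2, pH 9.0 Tris/Tween; cpd preinc 15 min RT; start w/ 1 mM NAD+ + 90 uM b-hydroxybutyryl-CoA; kinetic fluor ex360/em450 q30s x 4 min; delta last-first.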
With O=S(=O)(O)CCN1CCOCC1 the “activity change, negative = inhibition” value was 1.92% (inactive).
With CC1(C)CN=C(N2CCN(c3ncnc4sc5c(c34)CCCC5)CC2)S1 the “activity change, negative = inhibition” value was -2.18% (inactive).
With CCOC(=O)CSc1nnc(CNc2ccc(F)cc2)o1 the “activity change, negative = inhibition” value was -11.8% (inactive).
Cc1ccc(C(CC(=O)O)Nc2nc(N3CCCCC3)nc(N3CCCCC3)n2)cc1 (configuration not stated) was tested, and the “activity change, negative = inhibition” value was -1.92% (inactive).
In the case of Cc1ccccc1C(=O)O, the “activity change, negative = inhibition” value is reported as 1.89% (inactive).
With Cc1c(C(=O)Nc2ccccc2Cl)oc2ccc(S(=O)(=O)N3CCC4(CC3)OCCO4)cc12 the Potency was 25.1 µM (active).
With CCOC(=O)C1C(=O)C=C(c2ccc(OC)cc2)CC1c1ccco1 (configuration not stated) the Potency was 20 µM (active).
In the case of COC(=O)N1CCC2(CCCN(c3ccncc3)C2)CC1, the “activity change, negative = inhibition” value is reported as 1.52% (inactive).
In the case of O=C1c2oc3ccccc3c(=O)c2C(c2cccc(O)c2)N1c1ccccn1 (configuration not stated), the “activity change, negative = inhibition” value is reported as -1.25% (inactive).
COc1nc(NCc2ccc(Cl)cc2)nc(OC)n1 was tested, and the “activity change, negative = inhibition” value was 9.75% (inactive).
With CC(C(=O)N1CCOCC1)N1c2cccc3cccc(c23)S1(=O)=O (configuration not stated) the Potency was 31.6 µM (active).
In the case of Cn1c(N)c(C(=O)COC(=O)c2cc(C(F)(F)F)nc3c(C(F)(F)F)cccc23)c(=O)n(C)c1=O, the “activity change, negative = inhibition” value is reported as 8.09% (inactive).
In the case of COc1ccc(-n2c(SC)nc(O)cc2=O)cc1, the “activity change, negative = inhibition” value is reported as 8.7% (inactive).
In the case of COC(=O)C1=C(C)N(Cc2ccccc2)C2=C3C(=O)N(c4ccccc4)C(=O)C3[C@@](O)(C(=O)OC)C(=O)N2C1c1ccccc1 (some centres not stated), the activity change, negative = inhibition is reported as 6.04% [at 11.4 µM] and 0.0692% [at 11.4 µM].
With COc1cc2[nH]c(=S)n(Cc3ccc(C)o3)c(=O)c2cc1OC the “activity change, negative = inhibition” value was -14% (inactive).
In the case of CCCC(C(=O)NCc1ccco1)N(C(=O)CNS(=O)(=O)c1ccccc1)C1CCCC1 (configuration not stated), the “activity change, negative = inhibition” value is reported as 4.33% (inactive).
For c1cncc(CNc2ccnc(-c3ccc4c(c3)OCO4)n2)c1, the Potency was 20 µM (active).
COc1ccc(N2CCN(C(=O)CSc3nnc4ncccn34)CC2)cc1 was tested, and the “activity change, negative = inhibition” value was -1.15% (inactive).
COC(=O)NC(c1ccccc1)[C@]1(C(C)=O)CCCC1=O (some centres not stated) showed an activity change, negative = inhibition of 3.19% [at 11.4 µM].
In the case of CCCCC(=O)Nc1ccc2c(c1)OCCO2, the “activity change, negative = inhibition” value is reported as 8.43% (inactive).
In the case of O=C(c1ccco1)N1CCN=C1SCc1cccc(Cl)c1, the “activity change, negative = inhibition” value is reported as 9.16% (inactive).
For COc1ccc(-n2c(C)nc3c(cnn3-c3ccccc3)c2=O)cc1, the “activity change, negative = inhibition” value was 1.94% (inactive).
CCOC(=O)Cc1c(C)nc2c(C#N)c(C)nn2c1C was tested, and the Potency was 25.1 µM (active).
In the case of O=C(Cl)c1ccccc1[N+](=O)[O-], the “activity change, negative = inhibition” value is reported as 6.57% (inactive).
In the case of Cc1cccc(N2CCN(S(=O)(=O)c3ccc4c(c3)c(=O)n(C)c(=O)n4C)CC2C)c1 (configuration not stated), the “activity change, negative = inhibition” value is reported as 1.18% (inactive).
COc1ccc(OC)c(Nc2nc(-c3ccc(O)c(O)c3)cs2)c1 was tested, and the Potency was 7.94 µM (active).
Cc1ccc(S(=O)(=O)N2CCC(C(=O)N[C@@H](C)C(=O)NCc3ccccc3)CC2)cc1 was tested, and the “activity change, negative = inhibition” value was 6.7% (inactive).
With Cc1nc2cnc(N3CCNCC3)nc2n(Cc2ccc(F)cc2)c1=O the Potency was 25.1 µM (active).
CCOC(=O)c1nc(N)sc1C(=O)OCC was tested, and the “activity change, negative = inhibition” value was 4.19% (inactive).
For CN(C(=O)COc1nnc(-c2cccs2)c(-c2cccs2)n1)c1ccccc1, the “activity change, negative = inhibition” value was -8.5% (inactive).
With COCCNC(=O)COc1ccc(C)c(C)c1 the “activity change, negative = inhibition” value was 9.62% (inactive).
In the case of CCc1nc2ccccc2n(CCOCCOCCn2c(=O)c(CC)nc3ccccc32)c1=O, the “activity change, negative = inhibition” value is reported as -3.31% (inactive).
In the case of CNc1ncnc2ccc(-c3cccc(NS(C)(=O)=O)c3)cc12, the “activity change, negative = inhibition” value is reported as 4.55% (inactive).
Cc1cc(C)nc(NC(=O)Nc2ccccc2C(F)(F)F)n1 was tested, and the “activity change, negative = inhibition” value was -1.71% (inactive).
With CC(C)OCCCNc1ncnc2c1[nH]c1ccc(F)cc12 the Potency was 25.1 µM (active).
With Cc1cc(C)c2cc(CN(Cc3cccs3)Cc3nnnn3CC3CCCO3)c(=O)[nH]c2c1 (configuration not stated) the “activity change, negative = inhibition” value was -5.81% (inactive).
For CN(C)/C=N/c1cc(=O)n(C)c(=O)n1CC1CC1, the “activity change, negative = inhibition” value was -6.59% (inactive).
In the case of Cc1cc(C)cc(N(CC(=O)Nc2c(C)n(C)n(-c3ccccc3)c2=O)S(C)(=O)=O)c1, the “activity change, negative = inhibition” value is reported as 3.4% (inactive).
In the case of COCCCN(C(=O)Cn1ncc2c(=O)oc3ccc(C)cc3c21)C(C)c1ccncc1 (configuration not stated), the “activity change, negative = inhibition” value is reported as 3.46% (inactive).
In the case of COc1ccc2[nH]cc(CCNc3ncnc4ccc(-c5ccccc5CN(C)C)cc34)c2c1, the “activity change, negative = inhibition” value is reported as 14.2% (inactive).
For COc1cccc2cc(C(=O)N(C)C)c(=O)oc12, the “activity change, negative = inhibition” value was -22.2% (inactive).
For COc1ccc(S(=O)(=O)N2CCC(C(=O)N3CCc4ccccc4C3)CC2)cc1OC, the “activity change, negative = inhibition” value was -13.7% (inactive).
With Cc1nc2ccccc2c(=O)n1CCCn1ccnc1 the “activity change, negative = inhibition” value was 2.75% (inactive).
For COc1cccc(-n2c(Cc3cc(=O)[nH]c(=O)[nH]3)nnc2SCC(=O)Nc2ccccc2)c1, the “activity change, negative = inhibition” value was 13.3% (inactive).
For CC(=O)NCCc1ccc(S(=O)(=O)N(C)C2CCS(=O)(=O)C2)cc1 (configuration not stated), the “activity change, negative = inhibition” value was -5.85% (inactive).
In the case of CC(=O)Nc1cccc(-c2cnc3ccccc3n2)c1, the “activity change, negative = inhibition” value is reported as -2.86% (inactive).
CCN(CC)CCCCn1c(-c2ccccc2)nc2c(N3CCOCC3)nc(C)nc21 was tested, and the Potency was 20 µM (active).
With Cc1ccnc(-n2sc3ccccc3c2=O)n1 the Potency was 3.16 µM (active).
O=C(CCC(=O)c1cccs1)NCc1ccccc1 was tested, and the “activity change, negative = inhibition” value was 9.75% (inactive).
In the case of CN1C(=O)c2ccc(NC(=O)C3CCCCC3)cc2C1=O, the Potency is reported as 25.1 µM (active).
For COc1cccc(NC(=O)C(C)Oc2ccccc2)c1 (configuration not stated), the “activity change, negative = inhibition” value was -0.198% (inactive).
For Cc1c(C)c2cc3c4c(oc3c(C)c2oc1=O)CCCC4, the “activity change, negative = inhibition” value was -7.6% (inactive).
